The structures appear in SMILES notation. This is part of a sample that, as a whole, favours compounds with a hit. Of some 83,000 tested, about 20% had one in any assay.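 Negative percent growth values reflect cell death: -40 means 40% of the cells present at the start died, and -100 means all died.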 Values without a mark were called inactive. The source made the active and inactive calls. The calls were made as follows: active = growth percent below 10; inactive = the rest.

Some test systems named below: NCI-H23 lung; NCI-H226 lung; NCI-H322M lung; HOP-62 NSCLC; NCI-H460 lung; HOP-92 NSCLC; NCI-H522 lung; 786-0 renal; COLO 205 colon; DU-145 prostate; K-562 leukemia; MALME-3M melanoma; MDA-MB-231 breast; RXF 393 renal; SF-268 CNS; SF-295 CNS; SF-539 CNS; M14 melanoma; A549/ATCC NSCLC; UACC-257 melanoma.
Test in all cases: NCI-60 one-dose screen, 48 h (100 = growth as untreated, 0 = no growth, -100 = all killed)
Holding throughout (conditions): 10 µM

`COc1ccc(C(O)c2ccccc2)cc1` (stereo unspecified): the growth was 97.6% with NCI-H23 lung; 94% in the assay on NCI-H226 lung; 93.7% with NCI-H322M lung; 90.6% in the assay with HOP-62 NSCLC; 98.7% with NCI-H460 lung; 93.4% in the assay with HOP-92 NSCLC. For the same molecule, the growth in the assay with NCI-H522 lung is 94.8%; in the assay on 786-0 renal, 100%; in the assay on COLO 205 colon, 106%; in the assay with DU-145 prostate, 108%; in the assay with K-562 leukemia it was 88.5%; with MALME-3M melanoma, 101%. Further, the growth in the assay on MDA-MB-231 breast was 95.5%; with RXF 393 renal it was 111%; in the assay on SF-268 CNS it was 93.8%; in the assay on SF-295 CNS, 102%; in the assay with SF-539 CNS, 102%; in the assay on M14 melanoma it was 103%.
`Oc1ccc(Cc2ccccc2)c2cccnc12`: the growth with NCI-H23 lung is 7.91% (active); in the assay on NCI-H226 lung it was 75.7%; in the assay on NCI-H322M lung, -2.54% (active); with HOP-62 NSCLC, 18.3%; with NCI-H460 lung, 0.164% (active); in the assay on HOP-92 NSCLC, -0.901% (active). In addition, the growth in the assay on A549/ATCC NSCLC was 16.2%; in the assay with 786-0 renal it was -1.42% (active); in the assay with COLO 205 colon, 96.5%; in the assay with DU-145 prostate, 28.9%; in the assay on K-562 leukemia it was 13.3%; with MALME-3M melanoma, -0.436% (active). Moreover, the growth was 31% in the assay on MDA-MB-231 breast; 14.6% with RXF 393 renal; 20% with SF-268 CNS; 32.4% in the assay on SF-295 CNS; 11.8% with SF-539 CNS; 1.27% (active) in the assay on UACC-257 melanoma. In addition, the growth in the assay with M14 melanoma was -29.8% (active).
For `O=C1C[C@H](c2ccccc2)[C@H](c2ccccc2)C1`, the growth is 102% in the assay on NCI-H23 lung; 97.6% with NCI-H226 lung; 99.7% with NCI-H322M lung; 98.5% with HOP-62 NSCLC; 112% with NCI-H460 lung; 70.9% in the assay with HOP-92 NSCLC. In addition, the growth with NCI-H522 lung was 79%; in the assay with 786-0 renal it was 101%; in the assay with COLO 205 colon it was 113%; in the assay on DU-145 prostate, 121%; in the assay with K-562 leukemia, 111%; in the assay on MALME-3M melanoma it was 89.6%. Also, the growth with MDA-MB-231 breast is 99.1%; in the assay on RXF 393 renal, 111%; in the assay with SF-268 CNS, 105%; in the assay with SF-295 CNS, 108%; with SF-539 CNS it was 103%; in the assay with UACC-257 melanoma, 107%. Besides, the growth in the assay on M14 melanoma is 103%.
Consider `CC1(c2ccccc2)NC(=O)NC1=O` (stereo unspecified), for which the growth in the assay on NCI-H23 lung is 116%; in the assay with NCI-H226 lung, 98.3%; with NCI-H322M lung it was 97.2%; with HOP-62 NSCLC it was 111%; with NCI-H460 lung, 118%; in the assay on HOP-92 NSCLC it was 100%. Further, the growth in the assay on NCI-H522 lung was 99.4%; in the assay on A549/ATCC NSCLC, 96.5%; with COLO 205 colon it was 130%; in the assay on DU-145 prostate it was 125%; in the assay on K-562 leukemia, 103%; in the assay on MALME-3M melanoma it was 113%. Besides, the growth was 111% with MDA-MB-231 breast; 110% in the assay with RXF 393 renal; 106% in the assay on SF-268 CNS; 119% in the assay with SF-295 CNS; 117% in the assay with SF-539 CNS; 84.5% in the assay on UACC-257 melanoma. For the same molecule, the growth in the assay on M14 melanoma was 121%.
Take `CN(C)c1ccc(C(c2ccc(O)cc2)c2ccc(N(C)C)cc2)cc1`: the growth in the assay on NCI-H23 lung was 104%; in the assay with NCI-H226 lung it was 92.9%; in the assay on NCI-H322M lung, 98.4%; with HOP-62 NSCLC, 99.7%; with NCI-H460 lung it was 98.6%; in the assay with HOP-92 NSCLC it was 90.9%. Also, the growth in the assay on NCI-H522 lung is 81.1%; in the assay on 786-0 renal, 105%; with COLO 205 colon it was 101%; with DU-145 prostate it was 101%; in the assay on K-562 leukemia it was 49.9%; in the assay on MALME-3M melanoma, 91.5%. Further, the growth is 87.3% in the assay on MDA-MB-231 breast; 112% in the assay with RXF 393 renal; 92.1% in the assay with SF-268 CNS; 103% in the assay with SF-295 CNS; 104% in the assay with SF-539 CNS; 89.3% in the assay on M14 melanoma.
`CN(C)CCC(=O)c1ccc(O)cc1`: the growth in the assay with NCI-H23 lung is 97%; with NCI-H226 lung, 99%; in the assay with NCI-H322M lung it was 106%; in the assay with HOP-62 NSCLC it was 107%; in the assay with NCI-H460 lung, 103%; in the assay on HOP-92 NSCLC, 98.5%. For the same molecule, the growth in the assay with NCI-H522 lung was 102%; in the assay on A549/ATCC NSCLC it was 103%; in the assay with 786-0 renal it was 108%; in the assay on DU-145 prostate it was 104%; with K-562 leukemia, 104%; in the assay with MALME-3M melanoma it was 108%. For the same molecule, the growth is 112% with RXF 393 renal; 95.5% in the assay with SF-268 CNS; 106% in the assay on SF-295 CNS; 104% with SF-539 CNS; 105% with UACC-257 melanoma; 104% in the assay on M14 melanoma.
Regarding `O=C(CCNNC(=O)c1ccncc1)NCc1ccccc1`, the growth with NCI-H23 lung is 95.8%; in the assay with NCI-H226 lung it was 90.7%; in the assay on NCI-H322M lung, 110%; in the assay with HOP-62 NSCLC, 98.3%; with NCI-H460 lung, 102%; with HOP-92 NSCLC, 97.8%. In addition, the growth was 58.2% in the assay on NCI-H522 lung; 104% in the assay with A549/ATCC NSCLC; 107% with 786-0 renal; 110% in the assay on MALME-3M melanoma; 60.9% with MDA-MB-231 breast; 93.8% in the assay with RXF 393 renal. The growth in the assay with SF-268 CNS was 95.8%; in the assay with SF-295 CNS, 105%; with SF-539 CNS, 95.4%; in the assay with UACC-257 melanoma, 110%; with M14 melanoma, 103%.
For the molecule `NNc1ccccc1C(=O)O`, the growth with NCI-H23 lung is 111%; in the assay on NCI-H226 lung it was 96%; with NCI-H322M lung, 128%; with HOP-62 NSCLC it was 104%; in the assay with NCI-H460 lung, 110%; with HOP-92 NSCLC, 98.1%. Besides, the growth with A549/ATCC NSCLC is 109%; in the assay with 786-0 renal, 113%; with COLO 205 colon, 107%; with DU-145 prostate it was 121%; with K-562 leukemia, 108%; with MALME-3M melanoma, 168%. Moreover, the growth in the assay on MDA-MB-231 breast is 104%; in the assay with RXF 393 renal, 114%; in the assay with SF-268 CNS, 100%; with SF-295 CNS, 114%; in the assay on SF-539 CNS it was 101%; in the assay with UACC-257 melanoma, 103%. Also, the growth with M14 melanoma is 110%.
Take `FC(F)(F)c1ccc2c(c1)N(CCCN1CCN(C3CC3)CC1)c1ccccc1S2`: the growth is 27% in the assay with NCI-H23 lung; 75.4% in the assay on NCI-H226 lung; 112% with NCI-H322M lung; 95.7% in the assay on HOP-62 NSCLC; 24.4% in the assay on NCI-H460 lung; 51.1% in the assay with HOP-92 NSCLC. Moreover, the growth with NCI-H522 lung is 28.7%; with A549/ATCC NSCLC, 67.3%; in the assay on 786-0 renal it was 63.9%; in the assay on DU-145 prostate, 2.25% (active); in the assay with K-562 leukemia, 24.5%; in the assay on MALME-3M melanoma it was 96.7%. Moreover, the growth in the assay with MDA-MB-231 breast is 83%; with RXF 393 renal, 80.7%; in the assay with SF-268 CNS, -4.95% (active); with SF-295 CNS, 3.21% (active); with SF-539 CNS, 94.2%; with UACC-257 melanoma, 74.4%. In addition, the growth with M14 melanoma was 34.3%.

(Values after PubChem BioAssay (NCI).)
